HCV inh: HCV inhibition. Huh7.5.1 HCVcc-Cre infection, luciferase reporter, 44 h. hit rate 3.4% among 340,000. Potency, µM (doses to about 41.8 µM), hits mostly inhibitors
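Infectious HCVcc-Cre (~0.5 moi) was added to cells just after compound, with cells seeded 4 h earlier at 1,000 per well. Luciferase activity after 44 h culture reported infection; substrate was incubated 15 min at room temperature before reading.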
HCMV inh: human cytomegalovirus inhibition; HFF cells, HCMV-luciferase reporter, 72 h; stronger effect = lower value; activity change, negative = inhibition, % at 57.5 µM; hit rate 4.5% among 410,000; in the data active means activity change below about -60%; inconclusive means no clear call, values can overlap the other calls; inactive means above about -39%
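Inhibition of viral replication was scored as loss of reporter luminescence in HFFs infected with HCMV-luciferase (MOI 1 PFU/cell) for 72 h; compounds tested at 2 doses, normalized to buffer and Salinomycin controls.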
Sm TGR block: inhibitors of Schistosoma mansoni thioredoxin glutathione reductase. Q962Y6. purified TGR, DTNB reduction, TNB absorbance 405 nm. Potency, µM (highest dose often 114 µM), usual class: inhibitors. hit rate 3% among 360,000. AID 485364; further: nearly all actives have a fitted effect of over 60% in size
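Kinetic colorimetric format: TGR-catalysed, NADPH-driven DTNB reduction monitored via TNB absorbance. Enzyme dispensed at 20 nM; compound exposure 15 min at room temperature before reaction start.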
VACV mCherry inh: vaccinia inhibition (mCherry reporter). Vaccinia virus mCherry reporter infection, fluorescence. Potency, µM (titrated, usually from 36.5 µM), usual class: inhibitors. hit rate 0.63% among 310,000. AID 720579; calls by dose curve; tested in A549 cells; further: nearly all actives have a fitted effect of over 35% in size
VACV Venus inh: inhibitors of vaccinia virus (Venus reporter); Vaccinia virus Venus reporter expression, fluorescence; Potency, µM (doses to about 36.5 µM), most hits filed as inhibitors; hit rate 0.46% among 330,000; AID 720580; calls by dose curve; tested in A549 cells; further: nearly all actives have a fitted effect of over 30% in size
FMDV inh: blocks foot and mouth disease virus; Potency, µM (series often up to 57.9 µM), actives largely listed as inhibitors; FMDV antiviral cell-based qHTS; hit rate 1.2% among 410,000; calls by dose curve; tested in HEK293T cells; further: read-out not given here; nearly all actives have a fitted effect of over 45% in size
A number is an active result; – = inactive; ? = inconclusive; · = no result given; [ ] = another dose, or the depositor's remark. Rows were chosen to be rich in hits. Some 9.3% of all compounds tested hit in one or more screens of this group. Unless noted, the call rests on the fitted dose curve; in most records, active means well fitted curve in the direction sought with a large enough effect; inconclusive means small, poorly fitted or top-dose-only effect, or another doubt; inactive means no such curve, though single readings can be large; an effect the other way counts as inactive or inconclusive.

SMILES	HCV inh	HCMV inh	Sm TGR block	VACV mCherry inh	VACV Venus inh	FMDV inh
O=C(CC1N=C2c3ccccc3N=C(SCC(=O)Nc3ccc(F)cc3)N2C1=O)NCc1cccs1 (configuration not stated)	·	–	–	–	–	–
COc1ccc(C(=O)N2CCN(c3nc4ccccc4o3)CC2)cc1OC	11µM	?	–	–	–	?
CC1(C2CC2)NC(=O)N(CC(=O)NCC(=O)Nc2ccc(F)c(F)c2F)C1=O (configuration not stated)	–	–	·	–	–	–
CCOC(=O)CNc1nnc(SCC(=O)OCC)[nH]c1=O	–	–	56µM	·	–	–
O=C(CCc1c[nH]c2ccccc12)N/N=C/c1ccc2c(c1)OCO2	13µM	–	·	–	–	–
O=C(CSc1n[nH]c(=O)[nH]c1=O)Nc1ccccc1C(=O)c1ccccc1	–	–	–	–	–	–
CC1=N/C(=C/c2cccnc2)C(=O)O1	–	?	22µM	–	–	–
O=[P+](Cc1ccccc1)Cc1ccccc1	–	–	–	·	–	–
O=C1c2ccccc2C(Nc2ccc(F)c(Cl)c2)N1Cc1ccco1 (configuration not stated)	?	–	13µM	–	–	–
CC(=O)c1c(C)[nH]c(C(=O)OCC(=O)Nc2cc(S(=O)(=O)N3CCCC3)ccc2Cl)c1C	1.4µM	?	–	–	–	?
CC1NC2(C(=O)N(Cc3ccccc3)c3ccccc32)C2C(=O)N(c3ccccc3)C(=O)C12 (configuration not stated)	–	-98	–	–	–	–
Cc1cc(C)c2ccc(C(=O)O)nc2c1O	–	–	–	·	·	–
O=C(O)c1ccccc1Nc1ccc([N+](=O)[O-])cc1C(=O)O	–	–	–	–[7.34 µM]	–[7.34 µM]	–
O=C(Nc1ccccc1)c1cc2c(-c3ccccc3)nn(-c3ccccc3)c2s1	·	–	–	–	–	–
Cc1ccc(C(C)C)cc1NC(=O)Nc1ccc([N+](=O)[O-])cc1	13µM	-102	–	?	10µM	?
OCCN1CCN(C2CCC(c3ccc(F)cc3)c3ccc(F)cc32)CC1 (configuration not stated)	4µM	?	·	?	?	?
NC(=S)NN=C1c2cc(S(=O)(=O)N3CCOCC3)ccc2-c2ccc(S(=O)(=O)N3CCOCC3)cc21	–	–	–	–	–	–
N#Cc1c(Nc2ccccc2)[n+]([O-])c2ccc(Cl)cc2[n+]1[O-]	2.8µM	?	·	–	?	–
CCOC(=O)c1ccc(NC(=O)c2nc[nH]c2C(=O)N[C@@H](Cc2ccccc2)C(=O)OC(C)(C)C)cc1	–	–	–	13µM	?	?
COCOCCn1cc(CN2CCS(=O)(=O)N(Cc3ccc(-c4ccc(Cl)c(Cl)c4)cc3)C(C)C2=O)nn1 (configuration not stated)	·	?	·	?	13µM	?
c1ccc(-c2ccccc2OCCCCN2CCCCCC2)cc1	?	-77	–	–	–	–
CCOC(=O)[C@]1(C#N)[C@@H]2C=CC(C(C)=O)=CN2[C@@H](C(N)=O)[C@@H]1c1ccsc1	–	–	40µM	·	–	–
CC1C(=O)N(Cc2cn(CCC3OCCCO3)nn2)CCS(=O)(=O)N1Cc1ccc(-c2ccc(F)cc2)cc1 (configuration not stated)	·	–	·	–	?	?
Cn1c(CNS(=O)(=O)c2ccc(Cl)cc2)cc(=O)n(C)c1=O	–	–	–	–	–	–
COc1ccccc1OCCCCCCN1CCOCC1	–	-84	–	·	·	–
SMILES	HCV inh	HCMV inh	Sm TGR block	VACV mCherry inh	VACV Venus inh	FMDV inh
Cc1ccccc1CNC(=O)CN1C(=O)CCCc2ccccc21	·	–	–	–	–	–
O=C(NC12CC3CC(CC(C3)C1)C2)c1cc([N+](=O)[O-])ccc1Cl	?	–	–	·	·	–
CC(C)c1ccccc1-n1c(SCc2cc(=O)oc3ccc4ccccc4c23)nnc1-c1cccnc1	?	–	–	–	–	14µM
CC(=O)NCC(=O)OCC(=O)N1c2ccccc2Sc2ccccc21	–	?	?	?	–	–
Cc1c(NC(=O)c2cc(-c3ccc(F)cc3)on2)c(=O)n(-c2ccccc2)n1C	–	–	–	–	–	–
Cn1ccc(C(=O)OCC(=O)Nc2cccc(Cl)c2)n1	–	–	–	–	–	–
Cc1cn([C@H]2C[C@H](O)[C@@H](CNCc3ccc(C#CCCO)cc3)O2)c(=O)[nH]c1=O	·	–	·	–	–	–
COc1ccc(C(=O)OCC(=O)Nc2ccc3[nH]c(=O)[nH]c3c2)cc1	–	–	–	–	–	–
COc1ccc(S(=O)(=O)Nc2ccc(OCC(=O)O)cc2)c2ccccc12	–	–	–	–	–	–
CCOC(=O)c1c(CN(C)C)n(-c2ccccc2)c2cc(Br)c(OC)cc12	7.9µM	–	–	–	?	–
CCOC(=O)c1c(NC(=O)c2ccccc2Cl)sc2c1CCc1ccccc1-2	7.9µM	?	–	–	–	?
COc1ccc(CC(=O)NCC(c2cccs2)S(=O)(=O)c2ccc(Cl)cc2)cc1 (configuration not stated)	·	?	11µM	–[7.34 µM]	–[7.34 µM]	–
CC(=O)c1sc(NC(=O)CCS(=O)(=O)c2ccccc2)nc1C	12.6µM	–	–	·	·	–
CCOC(=O)Nc1oc2ccccc2c(=O)c1C	–	–	–	·	·	–
O=[N+]([O-])c1ccc2c(c1)C(N1CCN(CCO)CC1)Cc1ccc(F)cc1S2 (configuration not stated)	·	–	·	–	–	–
COc1ccc(OC)c(CNc2ccc([N+](=O)[O-])cc2C)c1	–	-91	–	–	–	?
CCC1c2ccc(C)n2CCN1C(=O)Nc1ccc(F)cc1 (configuration not stated)	–	–	10µM	·	–	–
CC(=O)c1ccc(NC(=O)Nc2ccc([N+](=O)[O-])cc2)cc1	–	–	–	–	–	–
COc1cccc(/C=N/Nc2nc3ccccc3[nH]2)c1OC	–	–	–	–	–	–
O=C(Nc1cccc(C(=O)O)c1)/C(=C\C=C\c1ccccc1)NC(=O)c1ccccc1	–	-104.4	·	–	–	–
Oc1ccc(O)c(/C(=N/Nc2ccccc2)c2ccccc2)c1	·	·	6.3µM	·	·	·
Cc1ccc(C)c(NC(=O)CCc2ccc(C)o2)c1	–	–	–	·	·	–
O=C(CCS(=O)(=O)c1ccccc1)Nc1nncs1	–	–	20µM	?	?	–
O=C(/C=C/c1ccccc1)Nc1cc(NC(=O)/C=C/c2ccccc2)cc(C(=O)O)c1	–	–	39.8µM	–	–	–
O=C1c2cccc3cccc(c23)C(=O)N1/N=C/c1c(O)n(-c2ccccc2)c(=O)[nH]c1=O	–	–	·	–	–	?
CC(=O)c1c(C)[nH]c(C(=O)OCC(=O)Nc2cccnc2Cl)c1C	?	–	·	–	–	?
O=C(CCNC(=O)c1ccccc1Cl)OCC(=O)c1ccccc1	–	–	–	·	·	–
